# Measurements reported in the supplement of paper PMC7156485.
# Where “and” joins values, the source holds several entries; their conditions need not be identical. Equal values may be shown once. ± gives the standard deviation of the averaged measurements.
# System: TDF
# Experiment: cell number relative to DMSO (% of DMSO); higher = more cells (less growth inhibition / toxicity)
# Conditions: concentration: 10 µM; 24 h
# In short: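 In 384-well plates holding 800 HCC1569 or TDF cells per well in RPMI with 10% FBS, compounds were tested at 10 µM for 24 h at 37 °C in triplicate. Fixation used 3.7% formaldehyde. Staining used a rabbit anti-H1.0 antibody with an AlexaFluor 647 secondary, plus DAPI. Each value, H1.0 nuclear intensity or cell number, is a median of replicates shown as percent of the plate control, and HCC1569 values were smoothed for positional effects.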
# 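Further: TDF denotes transformed human dermal fibroblasts of mesenchymal origin.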
row,SMILES,cell number
1,OCC1=CC(O)C2C=COC(OC3OC(CO)C(O)C(O)C3O)C12 (centres undefined) [Aucubin],107
2,CN(C)CC=C(c1ccc(Br)cc1)c1cccnc1.Cl.Cl [Zimelidine dihydrochloride],86.6
3,COc1ccc(/C=C\c2cc(OC)c(OC)c(OC)c2)cc1OP(=O)([O-])[O-].[Na+].[Na+],10.1
4,"COc1cc(C(=O)c2ccc3ncccc3c2)cc(OC)c1OC [quinolin-6-yl(3,4,5-trimethoxyphenyl)methanone]",8.78
5,CC(C)NCC(O)c1ccc(NS(C)(=O)=O)cc1.Cl (centres undefined) [Sotalol.HCl],111
6,CC12CCC3c4ccc(O)cc4CC(CCCCCCCCCS(=O)CCCC(F)(F)C(F)(F)F)C3C1CCC2O (centres undefined) [Fulvestrant],94.3
7,Cc1ncc([N+](=O)[O-])n1CC(C)O (centres undefined) [Secnidazole],96.6
8,COc1ccc(-c2cc(C(O)C3CCCCN3)c3ccccc3n2)cc1.Cl.Cl (centres undefined),24.8
9,COC(=O)Nc1nc2ccc(C(=O)c3ccc(F)cc3)cc2[nH]1 [Flubendazole],9.66
10,COc1cc(-c2ccc(=O)[nH]n2)ccc1OC(F)F [Zardaverine],107 ± 9.4
11,O=C(CO)N1CCC(c2[nH]nc(-c3ccc(Cl)cc3)c2-c2ccncn2)CC1,105
12,"CN(C)c1nc(N)c(C(=O)N=C(N)N)nc1Cl.Cl [5-(N,N-Dimethyl)amiloride hydrochloride]",89.7
13,CSCC[C@@H](C=O)NC(=O)[C@H](CC(C)C)NC(=O)[C@H](CC(C)C)NC(C)=O,95.5
14,O=S(=O)(NCCNCC=Cc1ccc(Br)cc1)c1cccc2cnccc12,98.1 and 96.7
15,CCN(CC)CCNC(=O)c1ccc(N)cc1.Cl [Procainamide.HCl],101
16,CC(C)n1c(C=CC(O)CC(O)CC(=O)O)c(-c2ccc(F)cc2)c2ccccc21 (centres undefined) [Fluvastatin],64.5
17,CC(=O)OC1(C(C)=O)CCC2C3C=C(Cl)C4=CC(=O)C5CC5C4(C)C3CCC21C (centres undefined) [Cyproterone acetate],99.8

row,SMILES,cell number
1,"CCCCCCCCCCCCCCCCn1cc[n+](Cc2ccccc2)c1C.[I-] [eEF-2 Kinase Inhibitor, NH125]",38.9
2,CC(C)(C)c1nc2c3cc[nH]c(=O)c3c3cc(F)ccc3c2[nH]1 [JAK Inhibitor I],99.5
3,"COc1ccc(/C=C\c2cc(OC)c(OC)c(OC)c2)cc1O [2-methoxy-5-[(Z)-2-(3,4,5-trimethoxyphenyl)ethenyl]phenol]",11.5
4,CN1CCN(CCCN2c3ccccc3Sc3ccc(Cl)cc32)CC1.O=C(O)C=CC(=O)O.O=C(O)C=CC(=O)O [Prochlorperazine dimaleate],105
5,CC(=O)NCCc1c[nH]c2ccc(O)cc12 [N-Acetyl-5-hydroxytryptamine],101
6,Nc1nc2ccc(Cl)cc2c2nc(-c3ccco3)nn12,102
7,O=C(C=Cc1ccc(O)c(O)c1)OC(Cc1ccc(O)c(O)c1)C(=O)O (centres undefined) [Rosmarinic acid],101 ± 6.3
8,OCc1cc(C(O)CNCCCCCCOCCCCc2ccccc2)ccc1O (centres undefined) [Salmeterol],100
9,CS(=O)(=O)Nc1ccc(-c2coc3cc(OCc4cccc(C(=O)O)c4)ccc3c2=O)cc1,109
10,COc1cc2c[n+](C)c3c4cc5c(cc4ccc3c2cc1OC)OCO5.[Cl-],34.7
11,CC(=O)OC(C)C[N+](C)(C)C.[Cl-] (stereo not drawn) [Acetyl-beta-methylcholine chloride],94.7
12,COc1cccc(OC)c1OCCNCC1CSc2ccccc2O1.Cl (centres undefined) [Benoxathian hydrochloride],108
13,CCC(Sc1nnc2c(n1)[nH]c1ccccc12)C(=O)N1c2ccccc2Sc2ccccc21 (centres undefined),96.3
14,COc1cc(NS(=O)(=O)c2ccc(N)cc2)nc(OC)n1 [Sulfadimethoxine],109
15,Br.CN(C)CCCC1(c2ccc(F)cc2)OCc2cc(C#N)ccc21 (centres undefined) [Citalopram hydrobromide],103
16,CN1c2ccccc2C(=O)N2CCc3c([nH]c4ccccc34)C21 (centres undefined) [Evodiamine],9.57
17,CCCCN1CCC(n2c(=O)[nH]c3ccccc32)CC1.O=C(O)C(=O)O [NS 521 oxalate],102
